# NADH enzymes – inhibitors of enzymes used to reach an NAD/NADH endpoint | coupled PK/LDH NADH assays, four targets | IC50, µM (series often up to 10 µM), inactives show top-dose inhibition | 0.02% of 65,000 active;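 active = single-dose screening hits from any of four coupled enzyme assays that gave an IC50 when retested across doses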;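 note: the DPM-DC format reads NADH fluorescence rather than 340 nm absorbance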
# A340 absorber – compounds absorbing at 340 nm; compound absorbance at 340 nm, fold over control; fold change at 10 µM; 65,000 tested, under 10 active; AID 708;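 active = at 10 µM dose, initial 340 nm absorbance at least 2 fold that of control wells; inactive = change under 2 fold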;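 note: initial absorbance extrapolated from kinetic A340 decline of NADH oxidation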
# Fluor 339 460 – intrinsic fluorescence of library compounds, ex339/em460 – biochemical, MLSMR library, data from DPM-DC assay, artefact control, profiling panel. compound autofluorescence, ex339/em460 nm, NADH buffer; hits give high values; 1 = no-compound wells, NADH background. fluorescence fold increase at 10 µM. 5.5% of 65,000 active. AID 709;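 active = at 10 µM, mean starting fluorescence two-fold or more over control wells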;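 note: signal is the first read of a kinetic run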
# PMK inhibit – blocks S. pneumoniae phosphomevalonate kinase. purified PMK, PK/LDH-coupled NADH absorbance 340 nm. inhibition, % at 10 µM. AID 539. 0.49% of 65,000 active;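 active = top-ranked compounds by inhibition in the single 10 µM screen, taking a fixed number of the strongest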;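 note: 0% = full reaction with DMSO carrier and 100% = background rate without enzyme reaction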
# DPM-DC inhibit – S. pneumoniae DPM-DC inhibition. purified DPM-DC, PK/LDH coupled NADH fluorescence. calls only at 10 µM. 0.49% of 65,000 active. AID 556;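 active = the 320 compounds with the highest percent inhibition in the single-dose primary screen, excluding strongly autofluorescent ones, cut at about 32% in these data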;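 note: kinetic rate of NADH fluorescence loss reporting ADP formed by the decarboxylase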
# Spn MK inh – S. pneumoniae mevalonate kinase inhibition; 0.48% of 65,000 active; inhibition, % at 10 µM; purified MK, PK/LDH-coupled NADH absorbance 340 nm;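 active = ranked among the strongest by inhibition in the single 10 µM screen, a fixed top-ranked set picked for dose follow-up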
# * = called active by the depositor; i = inactive; . = not tested or not shown; + = active, no number. Only some compounds are listed: those with a hit (about 6.5% of all), similar ones and a draw of the others.
SMILES,NADH enzymes,A340 absorber,Fluor 339 460,PMK inhibit,DPM-DC inhibit,Spn MK inh
Cn1c2ccccc2c(=O)n2c(=O)c3ccccc3cc12,10%,1.1,2.4*,12,i,7
CCN(CC)C(=O)C1CC(=O)N(c2ccc(F)c(Cl)c2)C1 (stereo not drawn),3%,0.99,1.1,8,i,0
COc1ccc(OCCn2c(=N)n(CCO)c3ccccc32)cc1,4%,1,1.1,3,i,4
COC(=O)CN(c1ccccn1)S(=O)(=O)c1ccccc1,10%,1,3.1*,6,i,2
COc1ccc(CC(=O)N2CCOCC2)cc1OC,3%,0.99,1,0,i,7
CCOC(=O)c1c(C)n(C)c2ccc(O)c(CN3CCN(C)CC3)c12,4%,1,1.1,5,i,6
CC(=O)N(CCc1ccccc1C)Cc1cc2cc3c(cc2[nH]c1=O)OCO3,4%,1.1,3*,8,.,6
COC(=O)C1=CN(CCCN2CCCC2=O)C=C(C(=O)OC)C1c1ccccc1C(F)(F)F,7%,1,2.2*,7,.,7
CC(=O)Nc1sc2c(c1C#N)CCCCC2,3%,0.99,1,15,i,10
Cc1cc(C)n2ncc(C(=O)NCc3cccnc3)c2n1,7%,1,3.6*,8,i,9
CCOc1cc2[nH]c(=O)n(CCCCC(=O)NCc3ccco3)c(=O)c2cc1OCC,7%,0.99,1.8,5,i,5
O=c1c2ccccc2nc2c3ccccc3ncn12,12%,1.1,2.3*,21,.,3
COc1ccc(Cl)cc1NC(=O)CN1CCC(n2nnc3cc(F)ccc32)CC1,10%,1,1.1,11,i,9
O=c1c2ccccc2nc(-c2ccccc2)n1Cc1ccco1,4%,0.99,1.2,3,i,8
COc1ccc(OC)c(-c2cc(C(=O)Nc3c(C)nn(Cc4ccc(Cl)cc4)c3C)no2)c1,4%,1,1.7,13,i,0
N#CCCn1c2ccccc2c2nc3ccccc3nc21,13%,1.1,1.6,11,i,9
N#Cc1nc(-c2cccs2)oc1N1CCN(Cc2ccccc2)CC1,4%,1.1,3.8*,4,.,4
CCOc1ccccc1C(=O)N(C)Cc1cc2cc(OC)ccc2[nH]c1=O,9%,1.1,2.7*,1,i,9
O=C(CN1CCC2(CC1)OCCO2)c1ccc2cc[nH]c2c1,10%,1.1,3.2*,13,i,0
O=C(NC1CCCC1)c1ccc2nc[nH]c2c1,4%,1,1.1,11,i,11
O=C(COc1ccccc1)Nc1nnc(-c2ccccc2)o1,6%,1,1.1,3,i,9
CCCCCCS(=O)Cc1ccccc1 (stereo not drawn),0%,1,1,0,i,0
Cc1c(O)c(CN2CCCC2)cc2c1oc(=O)c1ccccc12,2%,1.1,1.2,3,i,2
COc1ccc(N2CCN(Cc3cc(=O)oc4c3ccc3ccccc34)CC2)cc1,6%,1,1.1,7,i,10
CCN1CCN(CC(=O)Nc2cccc(C)c2)C(=O)C1=O,7%,1,1.2,18,i,4
SMILES,NADH enzymes,A340 absorber,Fluor 339 460,PMK inhibit,DPM-DC inhibit,Spn MK inh
COc1ccc(-c2csc(N3CCC(C(N)=O)(N4CCCCC4)CC3)n2)cc1,3%,1,1.1,4,i,6
Cc1sc2nc3ccc(N4CCCC4)nn3c(=O)c2c1C,5%,1.1,2.1*,3,.,7
COc1ccc(C(=O)n2nc(-c3ccccc3)nc2N)cc1OC,3%,1.1,1.1,3,i,7
Nc1c(S(=O)(=O)c2ccccc2)c2nc3ccccc3nc2n1Cc1ccco1,8%,1.1,2.2*,7,.,8
CCC(O)CNc1nc(SC)nc2sc3c(c12)CCN(C)C3 (stereo not drawn),5%,1,2.2*,0,.,10
CC(=O)c1sc(NC(=O)C2(F)C(F)(F)C(F)(F)C(F)(F)C(F)(F)C2(F)F)nc1C,9%,1.2,1,10,i,15
Cc1cccc(N2C(N)=C(C#N)C(C#N)(C#N)C2c2ccccc2)c1 (stereo not drawn),12%,1,2.7*,0,i,11
Nc1c(C(=O)NCc2ccco2)sc2nc(N3CCOCC3)c3c(c12)CCCC3,2%,1.1,2.4*,4,.,0
O=C1c2ccc(-c3nc4ccccc4o3)cc2C(=O)N1Cc1cccnc1,1%,1.1,2.1*,0,.,2
COc1ccccc1Oc1c(C)oc2cc(OC(=O)c3ccco3)ccc2c1=O,12%,1,2.6*,8,i,8
O=C(CSCc1ccccc1)N1CCN(c2ccc(F)cc2)CC1,2%,1,1.1,0,i,6
CC(c1ccccc1)C(CC(=O)O)C(=O)NC1CCCCC1 (stereo not drawn),12%,1,1.1,27*,i,8
O=S(=O)(c1ccc(F)cc1)N1CCC(N2CCCC2)CC1,7%,1,1,14,i,50*
O=c1c2ccccc2cnn1-c1nc2ccccc2s1,3%,0.99,3*,13,.,0
C=CCNc1nc2c(c(=O)[nH]c(=O)n2C)n1Cc1cccc(C)c1,1%,1,1.1,4,i,0
COc1ccc2oc(C(=O)C3CC3)c(N)c2c1,10%,1.1,2.1*,8,i,2
Cc1cccc(-n2ncc3c(N4CCN(c5nc(C)cc(C)n5)CC4)ncnc32)c1,11%,0.96,1.1,12,i,21
COCCOC(=O)C1=C(C)N=C2SCCC(=O)N2C1c1ccc(OC(=O)c2ccco2)cc1 (stereo not drawn),2%,1.1,1.1,0,i,6
COc1ccc(OC)c(C(c2nnnn2CCC(C)C)N2CCN(C(=O)c3ccco3)CC2)c1 (stereo not drawn),3%,1,1.2,9,i,0
CCN(CC)c1ccc(-c2nn3c(-c4n[nH]c5c4CCC5)nnc3s2)cc1,14%,1.1,2.9*,9,i,3
CC(C)CCNc1nc2c(cc1C#N)COC(C)(C)C2,3%,1,2.2*,0,.,5
CCOC(=O)c1c(-c2ccccc2)oc2ccc(O)c(CN3CCOCC3)c12,7%,1.1,1.2,0,i,16
Cc1ccc(-c2cc(C(F)F)n3ncc(C(=O)NCc4ccco4)c3n2)cc1,4%,1.1,2.3*,2,.,6
c1ccc2c(-c3nc4ncccc4o3)cccc2c1,6%,1.1,3.8*,4,.,8
CCOC(=O)C(C(=O)OCC)C(=O)c1cc(OC)c(OC)c(OC)c1,5%,1,1.3,14,i,2
CC(C)c1cc(NCCN2CCOCC2)n2c(nc3ccccc32)c1C#N,5%,1,1.9,2,i,3
